The record followed here is publication PMC12864922, “TDP-43 directly inhibits mRNA accumulation in neurites through modulation of mRNA stability”.

Sequences and labels used below:
B1: ENSMUSG00000029028.201|Lrrc47 (ssRNA)
RNA: GGGAGUUCUACAGUCCGACGAUCGCUUCGAUAUCCGCAUGCUAAGCACACAGCUGCCAUCCCUCGAGCCACAGUGCCUGGUCCUAAGGACCCAGCAGCUGCACAGAGGACUUGGUGGCCCCGUGCCUUGCCAUCUGGCUGAGAAGAGAACCAGACCCUCAGCCUUCCCCCUCGACACCUUCUCGUUGGUGACCUCUGACCUUAAAGGACCAUUUCUACCUUCUGUAAAAGAACACCUGUUUGGGGUUGCGUGCGGCUUUCAUCCUAAGGCCGUGCGAGAGCCGUUAGCUGUCAGAACUAGUGACUCUUGCGGUCGCACUAGUGUGGAAUUCUCGGGUGUCAAGG
B2: ENSMUSG00000028439.16|Fam219a (ssRNA)
RNA: GGGAGUUCUACAGUCCGACGAUCGCUUCGAUAUCCGCAUGCUAAUUCAGUAGUGGGCGGGGUCGCCGCGGUGCACGGGGCGCUGACCUGGGCCCGGUGGGAUGCAGCAGGAGAGACCCCUACCCUGCUGGUCCACUGGUCCCCAGCCCCGCGCCUCUUAGAGCCGCCAACCUCGUAACAGUCAUUGCUUCCUCCUAUGGUAGGACGUGUACCUCUGUGUGUUCAAGGAGCCGGAGAAACCAAAACCGGGUCUGUCUCCAGCCCCGGGGCUGAGGAGGGGUGGGCACUGUUUGUUCGGUUACUUCUCUUGCGGUCGCACUAGUGUGGAAUUCUCGGGUGUCAAGG
B3: ENSMUSG00000031028.682|Tub|139:143;183:187;256:260 (ssRNA)
RNA: GGGAGUUCUACAGUCCGACGAUCGCUUCGAUAUCCGCAUGCUACUAUUUUGGAGUGGUCAGACAUUUUAUUUUUGUUCAAAAUUAUCUGGAGUUUUAGACAAACUUGCAAAACUGUGCUUUUAUUAAGUGACUUUUUGAAUAAACUUUUUGGUAUUCUGAAGCAAAUGUAUUUAUUUAUUGCAUACUGCAAUGACAAACUUGGUAUUUUCCCAUAAUGACAUUAUCAUACUUGUAGAAUUUAGUGUUUGUCUAAGUACAGACAUGUAUCAACACAUUAAACUUGAACUGUUUGACGGCACACACUCUUGCGGUCGCACUAGUGUGGAAUUCUCGGGUGUCAAGG
B4: ENSMUSG00000090935.52|Synj2bp (ssRNA)
RNA: GGGAGUUCUACAGUCCGACGAUCGCUUCGAUAUCCGCAUGCUAGUGUCCCUGAGAGUACAGCACAGGUUACCAGUGCAGAAUGGACCUAUAGUACAUCGAGGUGAAGGAGAGCCAAGUGGAGUUCCUGUAGCUAUGGUGCUGCUACCAGUGUUUGCCCUCACCAUGGUAGCAGUUUGGGCCUUCGUGAGAUACCGAAAGCAGCUUUGAAAUGCUUGCUGUCUUCCAGUGUGUCCAAUGAACUCUCUCUCUCACUCACCAUCUCUGACAUCCUCCCAUAUUCUUUCUCCUCCACAUAGCCAAUACUCUUGCGGUCGCACUAGUGUGGAAUUCUCGGGUGUCAAGG
B5: ENSMUSG00000061578.273|Ksr2 (ssRNA)
RNA: GGGAGUUCUACAGUCCGACGAUCGCUUCGAUAUCCGCAUGCUAGGCCCUGGGCUCCAGAGUCGCUGAAGACCACUCUCCACAGCAGCUGUAACCCCAUCUAACAAGCCCUGUUCUGGAUAUAUCUCUGUGGCCAGGGCUGGACUGAGACUGACCCCCUCCUACUAAGCAUCUUAGAGUUUCUCUUUUCUCUUUAAUUGCAUCAGGACCCCUUUGGUCCAUGUACCCCGGUCUCUGUCACAUGCCUUUGUAUCUUGGAGGAAGUAAGAGAGGAGAGAGCCAGGGAGGGCUGAAGCUCUGGGACCCUCUUGCGGUCGCACUAGUGUGGAAUUCUCGGGUGUCAAGG
B6: ENSMUSG00000058297.286|Spock2|1:6;125:130 (ssRNA)
RNA: GGGAGUUCUACAGUCCGACGAUCGCUUCGAUAUCCGCAUGCUAACACACAGAGAGAGAGAGAGAGAGAGAGAGAGAGAGAGAGAGAAAGAGAGAGAGAAUGAGAGAGAAUGAGAGAGAGAAUACCCGAGGGCCACCCUGAUGCCCAGGAAGAGUGAGGGCAGCCCCCACACACGUGGAAGAGGCUGGGCAGCUAGCUACUGGGGACCUUGUGCUGAGGCUUCCAGGACAAAGCCCCAGUCUGGCUCUCCCCCAGCCUCUCAGGGGCACUGGCUGGUCACAUCCACUGAGUAUUGAUCGGUUGGCUCUUGCGGUCGCACUAGUGUGGAAUUCUCGGGUGUCAAGG
B7: ENSMUSG00000058297.285|Spock2|1:12;131:136 (ssRNA)
RNA: GGGAGUUCUACAGUCCGACGAUCGCUUCGAUAUCCGCAUGCUAACACACACACACAGAGAGAGAGAGAGAGAGAGAGAGAGAGAGAGAGAGAAAGAGAGAGAGAAUGAGAGAGAAUGAGAGAGAGAAUACCCGAGGGCCACCCUGAUGCCCAGGAAGAGUGAGGGCAGCCCCCACACACGUGGAAGAGGCUGGGCAGCUAGCUACUGGGGACCUUGUGCUGAGGCUUCCAGGACAAAGCCCCAGUCUGGCUCUCCCCCAGCCUCUCAGGGGCACUGGCUGGUCACAUCCACUGAGUAUUGAUCCUCUUGCGGUCGCACUAGUGUGGAAUUCUCGGGUGUCAAGG
B8: ENSMUSG00000058297.284|Spock2|1:18;137:142 (ssRNA)
RNA: GGGAGUUCUACAGUCCGACGAUCGCUUCGAUAUCCGCAUGCUAACACACACACACACACACAGAGAGAGAGAGAGAGAGAGAGAGAGAGAGAGAGAGAAAGAGAGAGAGAAUGAGAGAGAAUGAGAGAGAGAAUACCCGAGGGCCACCCUGAUGCCCAGGAAGAGUGAGGGCAGCCCCCACACACGUGGAAGAGGCUGGGCAGCUAGCUACUGGGGACCUUGUGCUGAGGCUUCCAGGACAAAGCCCCAGUCUGGCUCUCCCCCAGCCUCUCAGGGGCACUGGCUGGUCACAUCCACUGAGUACUCUUGCGGUCGCACUAGUGUGGAAUUCUCGGGUGUCAAGG
B9: ENSMUSG00000058297.297|Spock2|59:64 (ssRNA)
RNA: GGGAGUUCUACAGUCCGACGAUCGCUUCGAUAUCCGCAUGCUAUGAGAGAGAGAAUACCCGAGGGCCACCCUGAUGCCCAGGAAGAGUGAGGGCAGCCCCCACACACGUGGAAGAGGCUGGGCAGCUAGCUACUGGGGACCUUGUGCUGAGGCUUCCAGGACAAAGCCCCAGUCUGGCUCUCCCCCAGCCUCUCAGGGGCACUGGCUGGUCACAUCCACUGAGUAUUGAUCGGUUGGACUUUAGGGAAGAGCCUCCUCCUUCCCAUUCCUUUCUGCCACCCUGGAAUGGCCACCUUAAUCGUCCUCUUGCGGUCGCACUAGUGUGGAAUUCUCGGGUGUCAAGG
B10: ENSMUSG00000028439.112|Fam219a|120:124 (ssRNA)
RNA: GGGAGUUCUACAGUCCGACGAUCGCUUCGAUAUCCGCAUGCUACAAAGGGAUACUGUCUCUCCAUUAGAUAACUCCUUCCACUGUCUCCCUCCCCCGCUUUCUUACUUUCUGAGGGUUGGGAAGGUAAGAUGGGCCUUAGAGAGAAGCCAGGUUUGGGGAUGCAUACACCUGUUCUCACCGGUCUCUAACCAGUGCAUCUGUCUCUCUGCCUCAUCCCCACACCGCCCUGCCACCCCCAGUCUUCUGUCUAUUGGUUCCAGGCUGGAAGCAAGAGAUAAGGCUGGCCUCCUGUGCCCCAUUGCCUCUUGCGGUCGCACUAGUGUGGAAUUCUCGGGUGUCAAGG
B11: ENSMUSG00000031028.669|Tub (ssRNA)
RNA: GGGAGUUCUACAGUCCGACGAUCGCUUCGAUAUCCGCAUGCUAAUUUCUCUAGCUGAGAGCACACUUAGCCAGUUUUCACGCCUAGAACAUAUAUGUCGAUUUGCACAUGAUUGUCUUUUCCUAUUUUGGAGUGGUCAGACAUUUUAUUUUUGUUCAAAAUUAUCUGGAGUUUUAGACAAACUUGCAAAACUGUGCUUUUAUUAAGUGACUUUUUGAAUAAACUUUUUGGUAUUCUGAAGCAAAUGUAUUUAUUUAUUGGUAUGUGCAAUGACAAACUUGGUAUUUUCCCAUAAUGACAUUAUCUCUUGCGGUCGCACUAGUGUGGAAUUCUCGGGUGUCAAGG
B12: ENSMUSG00000061578.833|Ksr2 (ssRNA)
RNA: GGGAGUUCUACAGUCCGACGAUCGCUUCGAUAUCCGCAUGCUACUCACAGUUUCAAAGGGCUCAGUCCAUAGCUGCCUGACUCUGUGUUUCUAGGCCUUUCUUGAGGCAAGUGUUCAUCAUGAUAGUGUGAGGGUGAGGAGGAGUUUCUUCAUGGCAAACAGGAAGCAAAGAGCAAUACAGGAAAAGGUCAGGGGUGAGAUGUGUCAUUGCCACUUCCUCCAGCUAGGACCUUUGAGCAUCACAUUGUGAAGCCAUCCAGGGACUUGGGGGUUAGGUCAGAGGUAUCAAUACAUCUCCGGAAACUCUUGCGGUCGCACUAGUGUGGAAUUCUCGGGUGUCAAGG

Over roughly 9,900 sequences, “r (bound/input frequency ratio)” has its median near 0.7; the highest 2% begin near 6.5. The sample as a whole holds a higher share of the highest values than the screen did.

For this experiment, the target named is TDP-43 (Homo sapiens, UniProt Q13148 1-414). Briefly: RNA Bind-n-Seq with designed 260-mer pool; 25 mM Tris-HCl, 150 mM KCl, 3 mM MgCl2, BSA (printed 500 mg/mL), 20 units/mL SUPERase IN; pH not stated; 500 nM RNA pool, 1 h, 4 C; TDP-43 5, 50, 500 nM; high values mean tight binding. The following applies: protein: recombinant; tags: SBP (GST cleaved off with PreScission; pGEX-GST-SBP). The method in brief: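 An in vitro-transcribed pool of 260-nt 3′ UTR oligos (500 nM) was incubated for 1 h at 4 °C with recombinant SBP-tagged TDP-43 at 5, 50 or 500 nM held on streptavidin beads. The buffer contained 25 mM Tris-HCl, 150 mM KCl, 3 mM MgCl2, BSA and SUPERase IN. Biotin-eluted bound RNA was sequenced, and binding, R, is each oligo's normalized read abundance in the bound sample over that in input.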
Sequence of TDP-43 (Q13148 whole entry): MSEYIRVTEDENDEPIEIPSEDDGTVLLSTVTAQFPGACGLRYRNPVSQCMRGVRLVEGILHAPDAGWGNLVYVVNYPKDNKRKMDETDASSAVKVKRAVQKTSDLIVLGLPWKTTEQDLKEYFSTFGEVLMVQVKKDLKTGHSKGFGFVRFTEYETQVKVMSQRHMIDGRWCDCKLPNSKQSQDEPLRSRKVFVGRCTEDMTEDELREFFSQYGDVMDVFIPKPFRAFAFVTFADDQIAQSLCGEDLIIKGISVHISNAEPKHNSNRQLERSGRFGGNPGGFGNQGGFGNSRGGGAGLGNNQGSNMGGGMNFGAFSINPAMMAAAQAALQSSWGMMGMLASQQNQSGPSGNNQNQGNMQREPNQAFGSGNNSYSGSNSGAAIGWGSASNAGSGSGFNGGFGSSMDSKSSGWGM
Turning to B1, the binding signal is 0.156 R (bound/input frequency ratio).

For B2, the binding signal was 0.466 R (bound/input frequency ratio).

For B3, the binding signal was 0.0217 R (bound/input frequency ratio).

Regarding B4, the binding signal was 1.19 R (bound/input frequency ratio).

Take B5: the binding signal is 0.384 R (bound/input frequency ratio).

Turning to B6, the binding signal is 6.42 R (bound/input frequency ratio).

As to B7, the binding signal is 7.3 R (bound/input frequency ratio).

B8: the binding signal was 8.98 R (bound/input frequency ratio).

For B9, the binding signal was 6.44 R (bound/input frequency ratio).

B10: the binding signal is 0.515 R (bound/input frequency ratio).

B11: the binding signal was 0.0963 R (bound/input frequency ratio).

B12: the binding signal was 1.23 R (bound/input frequency ratio).
